# Tested on: PPARg:RXRa DBDmut IVT, anti-RXR (DBD mutation: RXRa K156A/R161A, NR concentration 270 nM, RXRa partner concentration 90 nM)
# Experiment: PBM binding z-score (relative to random genomic background probes); higher = stronger binding; sequences stand for … in GC…GCGATTGACAGCGTAGAATGAAGG
# Procedure, shortened: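 Antibodies against each partner of ligand-free nuclear receptor dimers (one per run) detected binding on custom Agilent 4×180K protein-binding microarrays after 1 h incubation. The double-stranded probes had 34-nt variable regions carrying direct-repeat seeds, single-nucleotide variants, half-site ablations and random human genomic background sequences. Binding z-scores, from regression-normalized fluorescence, use the random background probes as reference.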
row,Sequence,PBM binding z-score
1,CCTAGTTGGTCAAGGTCACGCACGCTATAGGTAC,2.54
2,GATACAGGGTCATCTAGAGGCCAGAGTATGGAAA,1.93
3,AGTCAAAGTTCACTAGGTTACGTAAGATTCAGCT,3.75
4,CCAGACAGGTGAAAGGTAACTCACTCTGGTACGC,2.36
5,ATCTCTAGGTGAAAGTTCAGTGAATCCCGAGGAT,5.35
6,CAAACTAGGTCAAGGTCAAATTCGGTTTGTGCCA,8.72
7,CAAACTAGGTCACGAAAGGTCAAAATCGAATGAC,8.56
8,CCTACTGGGCCAAGGTCATTGACCAGTCAAAGCA,3.82
9,TTAACAAGGTGAAAGGTCGTTGATGCACGCCTTG,4.84
10,CCTGCTCGGTCAATGGTCAGCTAAAGCAGCTCGC,0.753
11,CGTCAAAGTTCAAGGTAATGTAACAGAAAGCAGC,0.0949
12,CAAACTAGGTCAAAGGTCAAAGACGAGCCAACCA,8.8
13,CCTACTGGGCCATTGAGAGGTCATTGATCATATG,4.21
14,CCTGCTAGTTCATGGTCAGCTAATCTACAGTATG,0.644
15,TCTAGTTCGTCACGGAGGTCACACACGACGGGTA,1.52
16,AGAATGAGGTTAGCAAAGATCAGGGAAACGCTTG,2.18
17,TAGCCTAGGTCATTCAGGGGCTAGTATAGAAAGC,1.49
18,ACTCGGAGGACAAAGGTAAGAGCTACGCCAGTGA,0.286
19,TCATATAGGTAATCAGGTGAAAGTCCGTAAGTTA,5.4
20,CCTACTGGGCCAAAGGTCATTGACTCCAATGCTC,5.27
21,AAATGTAGGTTAAGGGTCATTCAGGTTGGTTCGC,8.02
22,GGAACTAGGGCAAAGTTGATAGCATCTGTCGACG,7.94
